Assay outcomes deposited in PubChem BioAssay by National Center for Advancing Translational Sciences (NCATS).
Epigenetic reg – derepresses silenced GFP reporter in murine cells; murine LDR cells, GFP reporter derepression, 30 h; Potency, µM (doses to about 53.9 µM), without a hit: at the top dose GFP activation, usual class: activators; 280,000 tested, 0.2% active; note: potency is the fitted concentration of half-maximal effect; % of control where 0% means no effect; nearly all actives have a fitted effect of over 60% in size
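Derepression of a silenced CMV-GFP reporter in murine LDR cells is scored by enumerating GFP-positive cells with a laser-scanning microplate cytometer after 30 hours of treatment at 37 C.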
Giardia kill – kills Giardia lamblia | Giardia lamblia trophozoite viability | activity change, % at 7.66 µM, hits read low | 340,000 tested, 0.15% active; in the data active = activity change below about -80%; inconclusive = between about -30% and that limit;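 note: parasites exposed to compound for two days anaerobically before the ATP read; % is set by controls: 0 for no effect and ±100 for the full control effect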
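ATP-content bioluminescence gauges trophozoite survival. Cells (100/well) receive compound and incubate anaerobically for 48 hrs at 37 deg C; detection reagent follows for 15-30 min at room temperature.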
PI4K2A inh – inhibitors of human PI4K2A. purified PI4K2A, ADP-Glo luminescence, 1 h; stronger effect = lower value. 420,000 tested, 0.13% active. activity change, negative = inhibition, % at 76.9 µM; in the data active = activity change below about -50%; inconclusive = mostly about -30% to -49%;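 note: -100% = wells without enzyme as full effect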
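In this quantitative HTS, ADP production by PI4K2A was quantified luminescently after 1 h at ambient temperature; 100 microM adenosine served as plate-quality control.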
B2AR arrestin – beta2AR (human) beta-arrestin recruitment activity; beta-arrestin recruitment to beta2AR, cell-based reporter; Potency, µM (top dose mostly 46.1 µM), for the others: at the top dose activation, usual class: activators; 330,000 tested, 0.02% active; AID 492947;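 note: potency is the fitted concentration of half-maximal effect; 0% = DMSO controls and full agonism = EC100 isoproterenol or metaproterenol; nearly all actives have a fitted effect of over 65% in size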
Target sequence (P07550 whole entry, looked up): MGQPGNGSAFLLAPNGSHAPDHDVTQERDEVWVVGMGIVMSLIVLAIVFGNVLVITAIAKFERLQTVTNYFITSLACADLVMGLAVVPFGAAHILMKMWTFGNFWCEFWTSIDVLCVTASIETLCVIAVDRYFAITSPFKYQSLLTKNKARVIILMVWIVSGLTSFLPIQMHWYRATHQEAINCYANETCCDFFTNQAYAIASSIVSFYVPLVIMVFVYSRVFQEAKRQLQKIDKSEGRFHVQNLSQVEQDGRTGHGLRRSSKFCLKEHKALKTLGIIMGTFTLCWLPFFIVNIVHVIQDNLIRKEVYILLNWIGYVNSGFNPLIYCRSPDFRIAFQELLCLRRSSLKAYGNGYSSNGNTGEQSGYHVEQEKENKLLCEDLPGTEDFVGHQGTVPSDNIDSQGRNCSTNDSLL
p53 reactivation – mutant p53 re-activation in reporter cells; H1299 p53-A138V BP100-luciferase reporter, luminescence, 24 h; Potency, µM (series often up to 92.2 µM), inactives show at the top dose activity change, positive = activation, usual class: activators; 320,000 tested, 0.063% active; note: potency is the fitted concentration of half-maximal effect; % of control where 0% means no effect; nearly all actives have a fitted effect of over 45% in size
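p53-null H1299 cells stably carrying temperature-sensitive p53-A138V and a BP100-luciferase reporter were pinned with compounds (4-point, 1:5 series) and held 24 hrs at 37 deg C. Luminescence was read 10 min after detection reagent.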
Pin1 inhibitor – inhibitors of human Pin1; Pin1 FP peptide displacement, HiFluor488, 10 min; AID 504891; Potency, µM (top dose mostly 115 µM), for the others: at the top dose activity, negative = inhibition, hits mostly inhibitors; 390,000 tested, 0.009% active; active = well fitted inhibition curve with a large enough effect in the polarisation, with a control signal flat, not every such curve was filed as active; inconclusive = small, poorly fitted or top-dose-only effect, or effect the other way, or a change in a side signal; inactive = no such curve, though single readings can be large or run the other way; the % refers to the polarisation; note: potency is the fitted concentration of half-maximal effect; % is set by controls: 0 for no effect and ±100 for the full control effect
Target sequence (Q13526 whole entry, looked up): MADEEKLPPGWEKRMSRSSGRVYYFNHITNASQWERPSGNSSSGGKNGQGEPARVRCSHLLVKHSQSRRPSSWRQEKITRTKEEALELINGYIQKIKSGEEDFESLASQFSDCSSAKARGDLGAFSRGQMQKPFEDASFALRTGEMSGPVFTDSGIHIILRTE
Starred values were filed as active, the others as inactive; i = inactive; ? = inconclusive; nt = no result shown; [ ] = another dose, or the depositor's remark. In the library only some 0.44% were active in any assay of this set; here they are far more common. Unless noted, calls come from the whole dose curve; as a rule, active = well fitted curve in the direction sought with a large enough effect; inconclusive = small, poorly fitted or top-dose-only effect, or another doubt; inactive = no such curve, though single readings can be large; an effect the other way counts as inactive or inconclusive.

SMILES | Epigenetic reg | Giardia kill | PI4K2A inh | B2AR arrestin | p53 reactivation | Pin1 inhibitor
COc1cc(/C=C(/C#N)c2nc(-c3cc4ccccc4oc3=O)cs2)cc([N+](=O)[O-])c1O | 0% | nt | nt | 8% | 6% | nt
COc1ccc(-n2cnc3c(c2=N)C(c2cccc(OC)c2)c2c(ccc4ccccc24)O3)cc1 (stereo not drawn) | nt | nt | nt | nt | nt | 15%
O=C(CNC(=O)c1cccc(Cl)c1)OC(C(=O)Nc1cc(C(F)(F)F)ccc1Cl)c1ccccc1 (stereo not drawn) | nt | nt | nt | nt | nt | 20%
O=[N+]([O-])c1cc2cccnc2c2ncccc12 | 0% | -88* | -6 | 3% | 19% | -2%
Cc1cc2[nH]c3c4ccccc4nc(C)c3c2cc1C | nt | -25 | 2 | nt | nt | 5%
O=C(/C=C/c1ccc(O)cc1)c1ccccc1 | -1% | 8 | -75* | 2% | ? | 1%
CN(C)c1ccc(C(=C2C=CC(=[N+](C)C)C=C2)c2ccccc2)cc1 | nt | nt | -10 | nt | nt | nt
Cc1ccsc1CNc1ncnc2ccc(-c3ccc4c(c3)OCO4)cc12 | nt | nt | nt | nt | nt | 25%
CC(C)(C)c1ccc2c(c1)OC(C(=O)N/N=C/c1ccc([N+](=O)[O-])o1)CO2 (stereo not drawn) | 2% | -98* | 0 | -1% | 1% | 0%
COc1ccccc1N=c1oc2c(OC)cccc2cc1C(=O)NCc1ccco1 | 3% | 2 | -1 | 0% | 13% | 1%
Cc1cn([C@@H]2O[C@H](CO)[C@@H](O)[C@H]2F)c(=O)[nH]c1=O | nt | nt | 1 | nt | nt | nt
Oc1ccc(N=Cc2ccc(-c3cccs3)s2)cc1 | 10% | -27 | -69* | ? | ? | ?
N#Cc1nc(Nc2cccc(-c3ccccc3)c2)nc(NC2CCCC2)n1 | nt | nt | nt | nt | nt | 12%
COc1ccc(C2=NCCn3nc4cc(OC)ccc4c32)cc1 | nt | -6 | 6 | -1% | 18% | 3%
CCOC(=O)c1ccc(NC(=O)CSc2nc(-c3ccc(F)cc3)cc(C(F)(F)F)c2C#N)cc1 | 7.1µM* | nt | 1 | nt | nt | ?
O=C(CSc1nc2nn(-c3ccccc3)c(=O)c-2c2n1CCCCC2)c1ccc(O)c(O)c1 | nt | 2 | -6 | 0% | 28µM* | ?
O=[S+]([O-])(c1cc2ccccc2o1)N1CCN([S+](=O)([O-])c2c(F)cccc2F)CC1 | nt | nt | nt | nt | nt | 2%
CC1(C)Cc2c(C#N)c(N3CCN(C(=O)c4ccco4)CC3)nc(-c3ccco3)c2CS1 | -1% | -7 | ? | 0% | -8% | -2%
CCOC(=O)c1c(/N=C/N(C)C)sc(/C=N/Nc2ccccc2)c1-c1ccccc1 | 10µM* | -7 | -4 | 0% | -11% | 49%
Cc1c(P(=S)(c2ccccc2)c2ccccc2)[n+]2ccccc2n1Cc1ccccc1 | nt | nt | nt | nt | nt | 1%
CCCNC(C)C(=O)Nc1ccccc1C (stereo not drawn) | 0% | 0 | 0 | 3.2µM* | nt | -2%
COc1ccc(O)c(-c2nc3ccccc3c(=O)n2Cc2ccccc2)c1 | nt | nt | nt | nt | nt | 1%
O=C(Nc1cc(-c2nc3ncccc3o2)ccc1Cl)c1ccc([N+](=O)[O-])o1 | nt | -83* | -3 | 0% | 25% | ?
CN(C)c1ccc(/C=C/c2nc3ccccc3c(=O)[nH]2)cc1 | nt | -92* | -6 | -1% | 38% | 37%
O=c1c2ccccc2nc2sc(NCc3ccccc3)nn12 | nt | nt | nt | nt | nt | -11%
SMILES | Epigenetic reg | Giardia kill | PI4K2A inh | B2AR arrestin | p53 reactivation | Pin1 inhibitor
O=C(c1ccc(Cl)c([N+](=O)[O-])c1)N1CCN(C(=O)c2ccco2)CC1 | -1% | 20 | 3 | 0% | 15% | -3%
NC(=O)C1CCN(c2nccc(Cl)n2)CC1 | nt | nt | nt | nt | nt | -4%
COc1ccc(NC(C)C(=O)N/N=C/c2ccc([N+](=O)[O-])s2)cc1 (stereo not drawn) | -2% | -89* | 11 | 0% | 5% | -2%
CCN(Cc1ccccc1)c1ccc(Br)cn1 | nt | nt | nt | nt | nt | -4%
CCN(CC)c1ccc(C(NC(=O)C(C)C)c2ccc3cccnc3c2O)cc1 (stereo not drawn) | nt | nt | 3 | nt | nt | nt
Cc1ccc([N+](=O)[O-])cc1N=Nc1c(-c2ccc([N+](=O)[O-])cc2)[nH]n(C(N)=S)c1=O | 0% | 6 | -5 | 0.71µM* | -5% | nt
CCn1nc(-c2ccc(C)cc2)nc2c(=O)n(C)c(=O)nc1-2 | nt | -102* | nt | nt | nt | ?
CCOC(=O)c1sc2cc([N+](=O)[O-])cc(SCC(C)C)c2c1N | 3.2µM* | -4 | 1 | 0% | -1% | ?
CC(=O)c1cccc(NC(=O)/C=C/c2ccc([N+](=O)[O-])s2)c1 | 4µM* | 2 | -1 | 0% | 11% | -1%
Cc1cc2c(s1)c1cnn(Cc3c(F)ccc(F)c3F)c(=O)c1n2C | nt | nt | nt | nt | nt | 27%
CCCCC(=O)Nc1sc2c(c1C(=O)OCC)CCC(C=O)=C2Cl | 11µM* | nt | nt | 0% | 0% | nt
Cc1ccc(C)c(NC(=S)c2ccc3ccccc3n2)c1 | 0% | -5 | -3 | 0% | ? | 1%
COc1cccc(C=C2Cc3ccccc3C2=O)c1 | nt | nt | -4 | nt | nt | nt
Clc1nc(-c2ccccn2)nc2scc(-c3ccccc3)c12 | 2% | ? | -11 | -1% | 11µM* | 3%
COc1ccc(C(=O)ON=C(C)c2nccs2)cc1 | nt | nt | -66* | nt | nt | nt
NC(=O)C1CCN(c2nccc(-c3ccc(Br)cc3)n2)CC1 | nt | nt | nt | nt | nt | 2%
CCS(=O)(=O)c1ccc(OC)c(C(=O)OC)c1 | nt | nt | 1 | nt | nt | nt
COc1cccc(C2c3c(ncn(-c4cccnc4)c3=N)Oc3ccc4ccccc4c32)c1 (stereo not drawn) | nt | nt | nt | nt | nt | 4%
CC(C)C(=O)NC(c1ccco1)c1ccc2cccnc2c1O (stereo not drawn) | 3.5µM* | 6 | -8 | ? | ? | 2%
Cc1cc2ccccn2c1C(=O)c1cccc([N+](=O)[O-])c1 | 2% | 5 | -7 | 0% | 7% | -5%
Cc1ccc(/C(=N/Nc2ncnc3ccccc23)C(=O)O)cc1 | nt | -6 | -2 | 11µM* | ? | -10%
CCC(=O)NC(c1cccs1)c1ccc2cccnc2c1O (stereo not drawn) | 4µM* | 5 | -2 | 13µM* | 6% | -2%
O=C(/C=C/Nc1ccc(F)cc1Br)c1ccccc1 | 0% | -89* | ? | 0% | 16% | 1%
O=C(Nc1cccc([N+](=O)[O-])c1)c1ccc([N+](=O)[O-])o1 | nt | nt | -1 | nt | nt | nt
CCOC(=O)CN1CCCC1=O | nt | nt | 3 | nt | nt | nt
CC(=O)c1ccc(NC(=O)c2cn3c4c(ccc(Cl)c4c2=O)OC(C)C3)cc1 (stereo not drawn) | 2% | nt | -1 | nt | nt | 62%
Nc1ncnc2c1ncn2Cc1c(F)cccc1Cl | nt | nt | -8 | nt | nt | nt
CCOC(=O)c1ccc(NC(=S)Nc2ccc(C)cc2)cc1 | 5% | 16 | 5 | 0% | 2% | 3%
